An excerpt weighted towards active compounds, which were near 1.1% of everything screened.
PKA-R1A act = activators of PKA-R1A complex. P00514+P68181. AID 504707. activation, % at 11.4 µM. hit rate 0.083% among 340,000. PKA-R1A dissociation, Cy5-IP20 fluorescence polarization; scaled: DMSO 0%, 113 µM cGMP 100%;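 active = percent activation above the mean of all tested compounds plus 3 SD, cut at about 19% in these data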;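 note: higher means more PKAc released from R1A so a rise in polarization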
MsrA act = activates bovine MsrA enzyme; activation, % at 10.6 µM; purified bovine MsrA, absorbance read-out; AID 602163; hit rate 0.3% among 360,000; in the data active = activation above about 7.5%;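 note: 0% = vehicle and 100% = reference activator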
PKA-R2B act = PKA-R2B complex activation. PKA-R2B holoenzyme dissociation, Cy5-IP20 fluorescence polarization; R2B truncated from residue 108, S112A mutant; 0% DMSO only, 100% 113 µM cGMP. activation, % at 11.4 µM. AID 504700. hit rate 0.079% among 340,000;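 active = activation above a cutoff set at the mean over all compounds plus 3 SD, cut at about 18% in these data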;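 note: higher means more holoenzyme dissociation and a rise in polarization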
Target sequence (P31323 whole entry, looked up, other chains not shown, the tested form may be a part): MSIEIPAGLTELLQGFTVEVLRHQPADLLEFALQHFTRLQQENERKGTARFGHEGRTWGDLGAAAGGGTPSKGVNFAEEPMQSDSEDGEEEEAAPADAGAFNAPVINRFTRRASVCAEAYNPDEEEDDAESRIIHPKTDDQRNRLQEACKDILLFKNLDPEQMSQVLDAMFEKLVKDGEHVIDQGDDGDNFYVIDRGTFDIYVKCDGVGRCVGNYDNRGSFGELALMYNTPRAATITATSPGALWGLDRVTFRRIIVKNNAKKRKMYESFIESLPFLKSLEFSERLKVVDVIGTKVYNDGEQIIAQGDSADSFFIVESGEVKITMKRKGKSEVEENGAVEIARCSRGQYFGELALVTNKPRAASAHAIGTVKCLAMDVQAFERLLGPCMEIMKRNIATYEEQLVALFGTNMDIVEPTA
MsrA inhibitor = inhibits bovine methionine sulfoxide reductase A. hit rate 0.75% among 360,000. purified bovine MsrA, absorbance read-out. inhibition, % at 15.5 µM; in the data active = inhibition above about 4.5%;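 note: 0% = vehicle wells with enzyme and 100% = reference inhibitor wells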
MsrA activ conf = bovine methionine sulfoxide reductase A activation confirmed; shares compounds with MsrA act; purified bovine MsrA, absorbance read-out; activation, % at 10.6 µM; hit rate 12% among 1,000; AID 602270; in the data active = activation above about 4%;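 note: enzyme coupled to thioredoxin and thioredoxin reductase with NADPH; 0% = vehicle wells and 100% = reference activator wells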
* marks the source's active call; other numbers are inactive results; . = no result given.

SMILES	PKA-R1A act	MsrA act	PKA-R2B act	MsrA inhibitor	MsrA activ conf
COc1ccc(C(=O)NC(=S)Nc2ccc(S(=O)(=O)Nc3cc(C)on3)cc2)cc1OC	-8	8.2*	-15	-1	-1
COC(=O)N[C@H]1CC=C[C@@H]1Cc1cccc(Oc2ccccc2)c1	.	.	.	0	.
C[C@@H]1CN([C@H](C)CO)C(=O)c2cccc(NS(=O)(=O)c3ccccc3)c2O[C@H]1CN(C)C	4	-1	6	0	.
C[C@H](CO)N1C[C@H](C)[C@@H](CN(C)S(=O)(=O)c2ccccc2)OCc2cnnn2CCCC1=O	0	1	0	0	.
Cc1cccc(C(=O)N2CCCC(N3CCN(c4cccc(Cl)c4)CC3)C2)n1 (stereo unspecified)	-5	17*	8	0	-3
CCn1c(SCC(=O)NC2=NCCS2)nnc1C(C)NC(=O)c1ccccc1Br (stereo unspecified)	1	-3	5	1	.
CCS(=O)(=O)Nc1cccc(-c2cn3c(n2)SCC3)c1	3	7.7*	1	-1	1
NC(Cc1ccc(O)cc1)C(=O)NN=Cc1ccccc1Cl (stereo unspecified)	.	.	.	1	.
COc1ccccc1C=C1SC(=S)NC1=O	4	-9	3	1	.
CCn1cc(CCC(=O)Nc2ccc(Oc3cccnc3)cc2)c2ccccc21	.	.	.	1	.
Oc1cccc2oc(=S)[nH]c12	1	12*	-5	1	-1
COc1ccc2nc(Nc3ccc4c(c3)OCO4)sc2c1	-2	-3	3	1	.
COc1ccccc1NC(=O)CN1CCN(c2ccc(F)cc2)CC1	4	-4	-8	-1	.
CCN(CC)C1=N/C(=C\c2ccc(OC)cc2)C(=O)N1c1ccccc1	-14	20*	4	1	0
CC1(C)NC(=O)N(c2ccccc2Cl)C1(C)NO (stereo unspecified)	-4	11*	6	0	-3
COC(=O)[C@]12CCCCC=C1N(Cc1ccccc1)C(=O)[C@H](CC(=O)NCCC(C)C)C2	.	-2	.	1	.
Cc1nn(C)cc1/C=C/C(=O)c1ccccc1	0	-11	1	3	.
O=C(N/N=C/c1ccncc1)c1cccs1	6	0	0	.	.
CC(=O)N1c2ccccc2Sc2ccc3ccccc3c21	-3	9.2*	-10	1	-3
CCCCc1nnc(NC(=O)CCS(=O)(=O)c2ccc(C)cc2)s1	-3	7.8*	-3	-2	2
CCn1ncc(CN2CCC(n3nccc3NC(=O)c3ccccc3Cl)CC2)c1C	-4	-2	1	1	.
CCOc1ccc(NC(C(=O)Nc2cccc(C(C)=O)c2)c2ccccc2)cc1 (stereo unspecified)	-4	9.5*	-1	1	10*
CC(C)(C)OC(=O)NCc1ccc(CNC(=O)c2[nH]cnc2C(=O)NC2CCN(C(=O)OC(C)(C)C)CC2)cc1	7	12*	-4	.	2
O=C(COC(=O)c1c[nH]c2ccccc12)NC1CCCC1	-3	22*	-3	-1	-2
COc1cccc(CNS(=O)(=O)c2cc(Br)ccc2Br)c1OC	.	.	.	0	.
SMILES	PKA-R1A act	MsrA act	PKA-R2B act	MsrA inhibitor	MsrA activ conf
O=C(Nc1ccccc1)c1cc2ccccc2c(=O)s1	-1	-13	1	0	.
Cc1c(CC(=O)NCC(=O)NCC(=O)O)c(=O)oc2cc3c(cc12)CCC(C)(C)O3	-7	-2	-9	3	.
Cc1ccc(N2C(=O)c3cccc4c([N+](=O)[O-])ccc(c34)C2=O)c2cccnc12	2	-4	-8	1	.
O=C(Nc1c2c(nn1-c1ccc([N+](=O)[O-])cc1)CS(=O)(=O)C2)c1ccccc1F	-3	7.9*	5	1	-1
COc1ccc(/C=C/C(=O)NCC2COc3ccccc3O2)c(OC)c1 (stereo unspecified)	-7	-6	7	3	.
Nc1cc(=O)[nH]c(SCC(=O)Nc2ccc3c(c2)CCC3)n1	-8	-1	5	0	.
Cc1cc(NC(=O)C(C)C)ncc1NC(=O)Cc1ccccc1	-3	9.6*	-10	0	-3
O=C(NC1CC1)c1ccc(NS(=O)(=O)c2ccc(F)cc2)cc1	-4	11*	-6	0	-1
CCN(CC)CCCNC(=O)c1csc(Nc2cccc3ccccc23)n1	7	8.1*	5	-1	-2
CN1CCN(C(=O)/C=C/c2ccc3c(c2)OCO3)CC1	-3	-2	1	2	.
N#Cc1ccccc1NC(=O)CSc1ccc([N+](=O)[O-])cn1	-7	-4	0	1	.
O=c1[nH]cccc1-c1nc2ccccc2n1Cc1ccc(F)cc1	-4	15*	-1	1	-3
O=C(c1cc(Cl)c(=O)n(Cc2ccccc2)c1)N1CCOCC1	5	9.2*	2	-1	-1
Cc1ccc(-c2cc(NC(=O)Cc3c(C)[nH]c4ccccc34)ccc2Nc2cccnc2)cc1	.	.	.	2	.
COCCNC(=S)N/N=C/c1ccc2c(c1)OCCO2	-11	-2	-2	4	.
Cc1cccc(OC(=O)n2c(=S)oc3cc(Cl)ccc32)c1	-2	9.8*	-2	0	1
CCCOc1c(OC)cccc1C1CC(=O)Nc2cc3c(cc21)OCCO3 (stereo unspecified)	-11	-4	-2	0	.
CC(=O)N1CCN(c2ccc(N3CCN(Cc4ccccc4)[C@@H](C)C3)c(C)c2)[C@@H](C)C1	.	.	.	-1	.
CCCCn1nnnc1C(c1cc2ccccc2o1)N1CCCC1 (stereo unspecified)	.	11*	.	0	-1
O=S(=O)(NCc1ccccc1)c1cc(Br)ccc1Br	.	.	.	0	.
O=C(N/N=C/c1ccc([N+](=O)[O-])s1)c1cccc(Br)c1	1	8.7*	4	1	6.6*
CC1CCCC(C)N1/N=C/c1cc(Br)cc(Br)c1O (stereo unspecified)	0	9.2*	2	0	3
COc1ccc(NS(=O)(=O)c2cccc(C(=O)NN=Cc3ccc(OC)cc3OC)c2)cc1	-9	0	-12	2	.
COc1cccc(NC(=O)COC(=O)CCn2c(C)csc2=O)c1	1	9.2*	0	-1	-1
CCCCCCCC[n+]1cccc(C(=O)N(CC)CC)c1	7	18*	0	0	-2
SMILES	PKA-R1A act	MsrA act	PKA-R2B act	MsrA inhibitor	MsrA activ conf
O=C(NCCN1C(=O)S/C(=C\c2ccc(OC(F)F)cc2)C1=O)C1=COCCO1	-4	-5	-10	.	.
Cn1c(=O)c2cc(NC(=O)CCc3ccccc3)ccc2n1Cc1cccc(C(F)(F)F)c1	.	7.8*	.	2	0
O=C(O)c1cccc(NS(=O)(=O)c2ccc3nnn(O)c3c2)c1	2	-5	-5	0	.
COC(=O)Nc1nnc(COc2ccccc2)s1	.	8.9*	.	0	-2
COC(=O)c1sccc1NC(=O)CN1CCN(c2ccc(F)cc2)CC1	-7	9.1*	3	0	3
CSc1ccc(S(=O)(=O)Nc2ccc3c4c(cccc24)CC3)cc1	3	11*	-3	0	0
COC(=O)C1=C(C)N(Cc2cccc(C(F)(F)F)c2)C(=NCc2ccc(C(F)(F)F)cc2)NC1c1cccc(C(F)(F)F)c1 (stereo unspecified)	.	.	.	-2	.
